# Arbovirus inh: blocks arbovirus infection. inhibition, % at 10 µM. arbovirus infection cell-based antiviral screen. actives 0.37% (n = 200,000); in the data active = inhibition above about 30%
# S1P3 antagonist: antagonists of human S1P3 receptor; Q99500; CHO S1P3 NFAT-BLA reporter, FRET fluorescence, antagonist mode; inhibition, % at 4.98 µM; actives 0.27% (n = 170,000);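 active = inhibition above the plate cutoff, the mean inhibition of test wells on that plate plus 3 SD, cut at about 28% in these data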;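 note: cells challenged with S1P at its EC80 of 0.8 µM; blue over green emission ratio from cleaved BLA substrate after 4 h stimulation; 0% = S1P-stimulated wells and 100% = unstimulated DMSO-only wells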
# S1P4 agonist: human S1P4 receptor agonism. O95977. S1P4-expressing cell line, agonist reporter assay. activation, % at 4.98 µM. actives 0.35% (n = 220,000). AID 1509; in the data active = activation above about 11%;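 note: 0% = DMSO vehicle and 100% = reference agonist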
# p97 ATPase inh: inhibitors of human p97 ATPase. AID 1481. actives 0.42% (n = 220,000). inhibition, % at 8 µM. recombinant p97 ATPase, Kinase-Glo ATP luminescence, 3 h; in the data active = inhibition above about 15%;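 note: 0% = DMSO vehicle and 100% = wells lacking enzyme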
# Redox H2O2 prof: compounds producing H2O2 with reducing agent – biochemical, NIH compound library profiling, artefact control for MLSCN library redox annotation, primary screen. DTT-dependent redox cycling H2O2, phenol red/HRP absorbance; 100% = 100 µM peroxide control, 0% = buffer. activation, % at 10 µM. actives 0.03% (n = 200,000). AID 878;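 active = activation of at least 50% relative to the plate's high and low controls in the primary single-dose screen; inactive = activation below 50%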;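 note: compound incubated with DTT at 0.8 mM final as the reducing agent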
# S1P4 antag: human S1P4 receptor antagonism | S1P4-expressing cells, antagonist mode, reporter read-out | inhibition, % at 4.98 µM | actives 0.26% (n = 220,000); in the data active = inhibition above about 29%;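 note: 0% = wells stimulated with agonist and 100% = vehicle wells without agonist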
# S1P4 antag cf: confirmation of human S1P4 receptor antagonists; shares compounds with S1P4 antag; S1P4-expressing cell line, antagonist mode, reporter read-out; inhibition, % at 4.98 µM; actives 71% (n = 520); in the data active = inhibition above about 30%
# S1P1 antag: human S1P1 antagonism as S1P4 antagonist counter-screen; shares compounds with S1P4 antag; cell-based S1P1 antagonist counterscreen, inhibition; inhibition, % at 4.98 µM; actives 37% (n = 520); AID 1564; in the data active = inhibition above about 40%;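 note: receptor stimulated with S1P near its EC80; 0% = agonist stimulated wells and 100% = vehicle only wells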
# Target sequence (P21453 whole entry, looked up): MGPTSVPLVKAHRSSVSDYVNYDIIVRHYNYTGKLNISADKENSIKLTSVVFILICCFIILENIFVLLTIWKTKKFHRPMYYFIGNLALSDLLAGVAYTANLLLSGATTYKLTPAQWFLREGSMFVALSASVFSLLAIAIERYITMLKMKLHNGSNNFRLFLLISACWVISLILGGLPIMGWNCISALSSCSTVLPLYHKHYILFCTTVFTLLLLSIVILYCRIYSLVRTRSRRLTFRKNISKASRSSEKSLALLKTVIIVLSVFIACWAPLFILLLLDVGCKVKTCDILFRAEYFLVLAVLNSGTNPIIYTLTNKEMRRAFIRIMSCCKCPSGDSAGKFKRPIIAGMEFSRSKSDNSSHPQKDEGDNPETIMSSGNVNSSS
# An asterisk follows results filed as active; . = no result given. In the library only some 1.6% were active in any assay of this set; here they are far more common.
SMILES,Arbovirus inh,S1P3 antagonist,S1P4 agonist,p97 ATPase inh,Redox H2O2 prof,S1P4 antag,S1P4 antag cf,S1P1 antag
CCc1ccccc1NC(=O)c1cc(C2CC2)on1,5,3,.,.,-3,.,.,.
Cc1cc(C)c(C(=O)Nc2ccc(Br)c(C(F)(F)F)c2)c(C)c1,-29,-1,1,6,.,29*,53*,2
CC(=O)Nc1cc(N=Cc2ccc(O)cc2O)c(Cl)cc1Cl,12,20,-2,9,0,-1,.,.
CCOC(=O)c1cnc2ccccc2c1Nc1cc(C(=O)O)ccc1C,18,-5,1,9,0,1,.,.
CCOC(=O)COc1ccc2ccccc2c1/C=C/[N+](=O)[O-],-32,9,-1,9,0,49*,120*,155*
O=S(=O)(c1cccs1)N1CCN(CC(O)COc2cccc(Br)c2)CC1 (stereo unspecified),17,.,1,0,0,20,.,.
CS(=O)(=O)c1cnc(-c2ccccc2)nc1-c1ccccc1Cl,2,-20,0,2,0,5,.,.
CN(CCC#N)C(=O)COC(=O)c1ccccc1C(=O)c1ccc(Cl)c([N+](=O)[O-])c1,2,-6,-2,1,0,55*,112*,53*
CCCCc1ccc(/C=C2\C(=O)c3ccccc3C(O)=C2C(=O)OCC)cc1,-40,.,-1,-3,-1,36*,68*,22
Cc1ccccc1S(=O)(=O)/N=C(/Nc1c(C)n(C)n(-c2ccccc2)c1=O)c1ccccc1,18,4,-1,2,0,-13,.,.
O=C(c1nnsc1S(=O)(=O)c1ccc(Cl)cc1)N1CCOCC1,-32,4,-2,6,-2,14,.,.
CCC1=NN2C(=N)/C(=C\c3cccn3-c3ccc(Br)cc3)C(=O)N=C2S1,14,0,0,-3,-1,-7,.,.
C/C(=N\NC(=O)c1ccc(NS(=O)(=O)c2cccs2)cc1)c1ccccc1,7,-9,-1,7,0,-16,.,.
C=CCN1C(c2ccccc2)=CS/C1=C(\C#N)c1nnc2n1CCCCC2,0,-26,0,0,0,-5,.,.
CC(C)N(C(=O)COC(=O)c1ccccc1C(=O)c1ccc(Cl)c([N+](=O)[O-])c1)C(C)C,0,-3,-1,-1,0,31*,60*,46*
O=C(CNS(=O)(=O)c1ccc(Br)cc1)N1CCOCC1,8,.,0,6,2,-13,.,.
CC(C)(C)c1ccc(-n2nc(C#N)c(Cl)cc2=O)cc1,-29,-5,-6,1,-2,110*,120*,49*
COc1ccc(N=Nc2n(C)c3ccccc3[n+]2C)cc1,.,-45,-1,-71,.,30*,0,35
Cc1ccc(NC(=O)c2cc(-c3ccccc3)nn2-c2ccccc2)cc1,6,4,8,-1,0,-17,.,.
CCCCCCCCCCn1ccc(=N)cc1,.,18,2,-2,.,8,.,.
O=S1(=O)C=C(Sc2nc3ccccc3s2)c2ccccc21,-29,6,1,7,-3,55*,113*,59*
Cc1cc(NC(=O)/C=C/c2ccccc2)c(C(C)C)cc1O,3,8,1,0,0,94*,109*,13
CCn1nc([N+](=O)[O-])c(C(C#N)c2nc3ccccc3n2C)c(Cl)c1=O (stereo unspecified),21,-3,-1,5,0,-4,.,.
O=C(NCc1cccnc1)/C(=C/c1ccc(-c2ccc(Cl)cc2)o1)S(=O)(=O)c1ccccc1,-35,.,-1,5,-1,49*,101*,43*
Cn1cccc1C(=O)NC(=O)COC(=O)C12CC3CC(CC(O)(C3)C1)C2,-3,.,-3,0,0,33*,3,5
CCN(CC)c1ccc(/C=c2\sc3nc4ccccc4n3c2=O)c(O)c1,25,15,6,10,-1,37*,22,-25
CCN(Cc1ccccc1)C(=O)CS(=O)(=O)c1ccccc1,-2,0,0,2,0,-2,.,.

# Screens from PubChem.
